Screening data (PubChem)
WT yeast gro inh = growth inhibition of WT strain, primary screen, mitochondrial fusion inhibitor project, WT and mutant strains, chemical genetic; mitochondrial fusion phenotypic screen; inhibition, % at 10 µM; 2.1% of 190,000 active; in the data active = inhibition above about 58%; tested in S. cerevisiae
Arbovirus anti = antivirals against arbovirus infection, primary screen, cell-based, full library, 10K replicate subset | AID 1251, 2008 | 0.37% of 200,000 active | arbovirus infection cell-based antiviral screen | inhibition, % at 10 µM; in the data active = inhibition above about 30%
CHOP inhibitor = inhibitors of CHOP promoter induction, primary screen, cell-based, unfolded protein response, luciferase reporter. CHO-K1 CHOP-promoter luciferase, tunicamycin-induced, 15-18 h. inhibition, % at 10 µM. 3.8% of 220,000 active. AID 2732, 2010;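 active = compounds that reduced the stress-induced luciferase reporter signal by more than about 70% of percent inhibition, limit read from the data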
L major viab = Leishmania major promastigote growth inhibition, primary screen. Leishmania major promastigotes, resazurin fluorescence viability. inhibition, % at 10 µM. 9% of 200,000 active; in the data active = inhibition above about 50%;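 also: promastigotes grown with compound for 44 hours at 28 °C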
A number is an active result. This is a sample that favours compounds with a hit; in the whole collection about 12% have one here.

What do the screens show for `CCSc1nnc(NC(=O)C(NC(=O)c2ccc(Cl)cc2)C(C)C)s1` (stereo not given)?
WT yeast gro inh: inactive; Arbovirus anti: inactive; CHOP inhibitor: inactive; L major viab: inactive

Results for CC(=O)c1ccc(NC(=S)N2C(C)CCCC2C)cc1 (stereo not given) ?
WT yeast gro inh: inactive; Arbovirus anti: inactive; CHOP inhibitor: inactive; L major viab: inactive

Results for CCOC(=O)N1CCN(S(=O)(=O)c2cc(OCC(=O)NC3CCCCC3)c(C)cc2Cl)CC1 ?
WT yeast gro inh: inactive; Arbovirus anti: inactive; CHOP inhibitor: 75; L major viab: 64

How did O=C(COc1cc(Cl)c(Cl)cc1Cl)Nc1ccncc1 do in these assays?
WT yeast gro inh: inactive; Arbovirus anti: inactive; CHOP inhibitor: inactive; L major viab: inactive

Results for Cc1ccc(S(=O)(=O)N(CC(=O)NCCSCc2ccco2)c2ccc(F)cc2)cc1 ?
WT yeast gro inh: inactive; Arbovirus anti: inactive; CHOP inhibitor: inactive; L major viab: inactive

What do the screens show for `O=C(CSc1nccn1-c1ccccc1)Nc1ccc2c(c1)OCO2`?
WT yeast gro inh: inactive; Arbovirus anti: inactive; CHOP inhibitor: inactive; L major viab: inactive

How did Cc1ccc(-c2noc(CSc3nnc(-c4ccncc4)n3-c3ccc(C)cc3)n2)cc1 do in these assays?
WT yeast gro inh: inactive; Arbovirus anti: inactive; CHOP inhibitor: inactive; L major viab: inactive

How did CNC(=O)NC(=O)C(C)OC(=O)CCCSc1nc2ccccc2s1 (stereo not given) do in these assays?
WT yeast gro inh: inactive; Arbovirus anti: inactive; CHOP inhibitor: inactive; L major viab: 65

How did CS(=O)(=O)N(CC(=O)Nc1ccc2c(c1)OCCO2)Cc1ccc(Cl)cc1 do in these assays?
WT yeast gro inh: inactive; Arbovirus anti: inactive; CHOP inhibitor: inactive; L major viab: 96

What do the screens show for `Cc1ccc(-n2c(COc3c(C)cccc3C)nnc2SCC(=O)Nc2nccs2)cc1`?
WT yeast gro inh: inactive; Arbovirus anti: inactive; CHOP inhibitor: inactive; L major viab: inactive

What do the screens show for `CCCCC(=O)Nc1ccc(NC(=O)c2ccc(C)c([N+](=O)[O-])c2)cc1OC`?
WT yeast gro inh: inactive; Arbovirus anti: inactive; CHOP inhibitor: inactive; L major viab: inactive

What do the screens show for `CCn1cc(C(=O)N=c2sc3ccccc3n2C)c(=O)c2ccc(C)nc21`?
L major viab: 88.6

What do the screens show for `O=C1CCCN1CCCNc1ncnc2c1cnn2-c1ccc(Cl)cc1`?
WT yeast gro inh: inactive; Arbovirus anti: inactive; CHOP inhibitor: inactive; L major viab: inactive

What do the screens show for `O=c1c2ccccc2sn1-c1ccc(S(=O)(=O)N2CCCC2)cc1`?
WT yeast gro inh: inactive; Arbovirus anti: inactive; CHOP inhibitor: 87; L major viab: inactive

Results for Cc1ccc(C(C)C)c(OCCNC(=S)Nc2cccc3ccccc23)c1 ?
WT yeast gro inh: 72; Arbovirus anti: inactive; CHOP inhibitor: 76; L major viab: inactive

Results for COc1ccc(-c2cc(C(=O)N3CCOCC3)c3cc(C)ccc3n2)cc1 ?
WT yeast gro inh: inactive; Arbovirus anti: inactive; CHOP inhibitor: inactive; L major viab: 65

Results for Cc1ccccc1NC(=O)c1ccc(CN2CCC(Cc3ccccc3)CC2)cc1 ?
WT yeast gro inh: inactive; Arbovirus anti: inactive; CHOP inhibitor: inactive; L major viab: 53

How did CCOC(=O)c1c(C)[nH]c(O)c1C=Nc1ccc(C(F)(F)F)cc1 do in these assays?
WT yeast gro inh: inactive; Arbovirus anti: inactive; CHOP inhibitor: 82; L major viab: inactive

What do the screens show for `CCCC(=O)NC(c1ccc(OC)cc1)c1ccc2cccnc2c1O` (stereo not given)?
WT yeast gro inh: inactive; Arbovirus anti: inactive; CHOP inhibitor: 82; L major viab: 100

Results for Cc1cc(=O)oc(C)c1C(=O)OCC(=O)c1ccc2ccccc2c1 ?
WT yeast gro inh: inactive; Arbovirus anti: inactive; CHOP inhibitor: 71; L major viab: inactive

How did O=C(Nc1cccc(C(F)(F)F)c1)/C(=C/c1ccco1)NC(=O)c1cccs1 do in these assays?
WT yeast gro inh: inactive; Arbovirus anti: inactive; CHOP inhibitor: inactive; L major viab: inactive

Results for N#C/C(=C\c1cccs1)c1nc2ccccc2[nH]1 ?
WT yeast gro inh: inactive; Arbovirus anti: inactive; CHOP inhibitor: inactive; L major viab: 60

What do the screens show for `CCOC(=O)N1CCc2c(sc3nc4n(c(=O)c23)N=C(c2ccc(OC)cc2)CS4)C1`?
CHOP inhibitor: inactive

Results for COc1cnc(-c2ccccn2)nc1Sc1cccc(Cl)c1 ?
WT yeast gro inh: inactive; Arbovirus anti: inactive; CHOP inhibitor: inactive; L major viab: 100

How did CCCN(Cc1cc2cc(C)ccc2[nH]c1=O)C(=O)c1cccc([N+](=O)[O-])c1 do in these assays?
CHOP inhibitor: inactive

Results for CCC(=O)c1ccc(N2CCN(C(=O)c3ccccc3)CC2)c(F)c1 ?
WT yeast gro inh: inactive; Arbovirus anti: inactive; CHOP inhibitor: inactive; L major viab: inactive

Results for COCCn1c(C)cc(/C=C2/NC(=O)N(c3cccc(Cl)c3)C2=O)c1C ?
WT yeast gro inh: inactive; Arbovirus anti: inactive; CHOP inhibitor: 71; L major viab: inactive

What do the screens show for `OCC1(Cc2ccc(Cl)cc2)CCN(Cc2ccc(Oc3ncccn3)cc2)CC1`?
WT yeast gro inh: inactive; Arbovirus anti: inactive; CHOP inhibitor: inactive; L major viab: inactive

What do the screens show for `COC(=O)NC(NC(=S)Nc1ccc([N+](=O)[O-])cc1)C(Cl)(Cl)Cl` (stereo not given)?
WT yeast gro inh: inactive; Arbovirus anti: inactive; CHOP inhibitor: inactive; L major viab: 99

What do the screens show for `COC(=O)N/N=C/c1ccc([N+](=O)[O-])o1`?
WT yeast gro inh: inactive; Arbovirus anti: inactive; CHOP inhibitor: inactive; L major viab: 99.2

How did COCCOC(=O)C1=C(N)OC2=C(C(=O)CC(C)(C)C2)C1c1cccnc1 (stereo not given) do in these assays?
WT yeast gro inh: inactive; Arbovirus anti: inactive; CHOP inhibitor: inactive; L major viab: 82

Results for CCOc1ccc(C2c3cc(OC)c(OC)cc3CC(=O)N2c2ccc(OC)cc2)cc1 (stereo not given) ?
WT yeast gro inh: inactive; Arbovirus anti: inactive; CHOP inhibitor: inactive; L major viab: 80

What do the screens show for `CCN(C(=O)c1cnc(N2CCN(c3ncccn3)CC2)c2ccccc12)c1cccc(Cl)c1`?
WT yeast gro inh: 63; Arbovirus anti: inactive; CHOP inhibitor: inactive; L major viab: inactive

What do the screens show for `Fc1ccccc1N1CCN(C(c2ccccn2)c2nnnn2C2CCCCC2)CC1` (stereo not given)?
WT yeast gro inh: inactive; Arbovirus anti: inactive; CHOP inhibitor: inactive; L major viab: inactive

How did O=C(CCC(=O)OCc1ccc([N+](=O)[O-])cc1)Nc1ccccc1Cl do in these assays?
WT yeast gro inh: inactive; Arbovirus anti: inactive; CHOP inhibitor: inactive; L major viab: inactive

Results for Nc1cnccc1C(=O)O ?
WT yeast gro inh: inactive; Arbovirus anti: inactive; CHOP inhibitor: inactive; L major viab: inactive

Results for COc1ccc(-c2nc3c4ccccc4ccn3c2CN2CCCCC2)cc1 ?
WT yeast gro inh: inactive; Arbovirus anti: inactive; CHOP inhibitor: inactive; L major viab: 100

How did Cc1ccc(C(C)C)c(Oc2nnnn2-c2ccccc2)c1 do in these assays?
WT yeast gro inh: 66; Arbovirus anti: inactive; CHOP inhibitor: inactive; L major viab: inactive

What do the screens show for `Cc1ccc(NC(=O)c2cnccn2)cc1S(=O)(=O)N(C)C`?
WT yeast gro inh: inactive; Arbovirus anti: inactive; CHOP inhibitor: inactive; L major viab: 83
